# From PubChem BioAssay (Tox21)
# Values without a mark were called inactive. The source made the active and inactive calls. The call rests on the fitted dose curve; in most records, active means well fitted curve in the direction sought with a large enough effect in the repeat runs; inconclusive means weak or mixed curves; inactive means flat fitted curve, though single readings scatter.
# Assay: qHTS assay to test for compound auto fluorescence at 535 nm (green) in HEK293 cells (AID 720680)
# Conditions: green autofluorescence 485/535 nm; series mostly up to 91.3 µM
# Description: U.S. Tox21 Program National Center for Advancing Translational Sciences [NCATS] NIH Chemical Genomics Center [NCGC] U.S. Environmental Protection Agency [EPA] National Institutes of Environmental Health Sciences [NIEHS] National Toxicology Program [NTP] U.S. Food and Drug Administration [FDA] Tox21 Assay Overview: Compound auto fluorescence often interferes with screening of the compound library against various biological targets and signaling pathways. Some of these compounds may have fluorophoric properties. Such properties may interfere with the assay outputs resulting in false positives and/or negatives. To decrease such complications and ensure the compound activities are relevant in terms of biological response, the Tox21 10K compound library was screened for auto fluorescence. From the fluorophores used as reporter signals in our screening assays, the auto fluorescence equivalencies of compounds against three fluorophores have been evaluated: Triamterene, Fluorescein and Rose Bengal sodium for blue, green and red fluorescence, respectively. The fluorescence intensities were measured using Excitation/Emission wavelengths at 405/460nm, 485/535nm and 540/590nm for blue, green and red labels, respectively. This assay includes the green fluorescence data.
# Tox21 Assay Protocol Summary: 2,000 HEK293 cells in 5 uL of culture medium containing 10% dialyzed FBS per well were dispensed into black wall/clear bottom 1536-well plates using a Multidrop Combi Dispenser (Thermo Scientific). The assay plates were incubated for 4-5 hr at 37C to allow cell attachment to the well bottom, followed by the transfer of 23 nL compound or DMSO vehicle by a pintool work station (Kalypsys, San Diego, CA). After the assay plates were incubated overnight at 37C and 5% CO2, fluorescence intensities in the assay plates were measured by an Envision (PerkinElmer, Shelton, CT) plate reader using three labels for measuring blue, green and red fluorescence at […] 460, 535 and 590nm respectively.
# On the % scale 0 is the no-effect control and ±100 the full control effect.
Structure (SMILES),outcome,"fluorescence, % of fluorescein"
CCOC(=O)[C@@H](C)Oc1ccc(Oc2nc3ccc(Cl)cc3o2)cc1,inactive,
CCCCC(=O)O[C@]1(C(=O)CO)[C@@H](C)C[C@H]2[C@@H]3CCC4=CC(=O)C=C[C@]4(C)[C@@]3(F)[C@@H](O)C[C@@]21C,inactive,
CC(=O)[C@H]1CC[C@H]2[C@@H]3C=CC4=CC(=O)CC[C@@]4(C)[C@@H]3CC[C@]12C,,-0.274% [at 18.6 µM]
CC#N,inactive,
Cc1c(C(=O)NN2CCCCC2)nn(-c2ccc(Cl)cc2Cl)c1-c1ccc(Cl)cc1,inactive,
OCC1CC=CCC1 (stereo not given),inactive,
CCCCCCOC(=O)C(C)C,inactive,
CO[Si](C)(OC)OC,inactive,
Cc1ccccc1N1C(=O)c2cc(S(N)(=O)=O)c(Cl)cc2NC1C (stereo not given),inactive,
O=C(CS)OCCOC(=O)CS,inactive,
CCCCCCCC/C=C\CCCCCCCC(=O)OC,inactive,
Cc1nc2ccccc2s1,inactive,
N#C[C@@H]1C[C@@H]2C[C@@H]2N1C(=O)[C@@H](N)C12CC3CC(CC(O)(C3)C1)C2,inactive,
CCCCC(CC)CNCC(CC)CCCC (stereo not given),inactive,
CNC(=S)NC,inactive,
ON(Cc1ccccc1)Cc1ccccc1,inactive,
O=C(CCCN1CCC(O)(c2ccc(Br)cc2)CC1)c1ccc(F)cc1,,-0.0174% [at 18.6 µM]
O=C(c1ccc(O)cc1)c1ccc(Cl)cc1,inactive,
CC(COc1ccc(C(C)(C)C)cc1)OS(=O)OCCCl (stereo not given),inactive,
CCCCCCCCCOC(C)=O,inactive,

Structure (SMILES),outcome,"fluorescence, % of fluorescein"
CCC(C(=O)OCCOCCN(CC)CC)c1ccccc1 (stereo not given),inactive,
c1cc[c]([Bi]([c]2ccccc2)[c]2ccccc2)cc1,inactive,
CCCCCCCCCCCC[N+](C)(C)CCCS(=O)(=O)[O-],inactive,
CC[C@H](NC(=O)c1cc(F)ccc1NS(=O)(=O)c1cccc2cccnc12)c1ccccc1,inactive,
O=C(O)c1snc(Cl)c1Cl,inactive,
CCOC(=O)OCC,inactive,
c1ccc(COCc2ccccc2)cc1,inactive,
CCOc1cc(N)c(Cl)cc1C(=O)NCC1CN(Cc2ccc(F)cc2)CCO1 (stereo not given),inactive,
CCCOC(=O)c1ccc(C(=O)OCCC)nc1,inactive,
CCOC(=O)C(C)Oc1ccc(Oc2nc3ccc(Cl)cc3o2)cc1 (stereo not given),inactive,
NC(=O)Nc1ccc(Cl)cc1,inactive,
CN1CCN(c2c(F)cc3c(=O)c(C(=O)O)cn4c3c2OCN4C)CC1,inactive,
CC(C)(C)C(=O)O,inactive,
CCC(C)(O)CCC=C(C)C (stereo not given),inactive,
CC(C)C(=O)O,inactive,
CC1=C(/C=C/C(C)=C\C=C\C(C)=C\C(=O)O)C(C)(C)CCC1,inactive,
CCCCC(=O)O[C@]1(C(=O)CO)CC[C@H]2[C@@H]3CCC4=CC(=O)CC[C@]4(C)[C@H]3[C@@H](O)C[C@@]21C,inactive,
NC(=O)N(O)[C@@H]1COc2cc(OCc3ccccc3)ccc21,inactive,
CCC(C)=O,inactive,
C=CCCCCCCCCCCCCCCCC,,0.013% [at 3.72 µM]
